Assay outcomes (PubChem BioAssay)
A selection: hits, their analogues and other compounds. The true share with any hit is near 3.5%.
MITF primary: inhibitors of human MITF | AlphaScreen MITF homodimerization, bead proximity signal | hit rate 0.91% among 650,000 | AID 1259374 | O75030 | inhibition, % at 2.6 µM; in the data active means inhibition above about 50%;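 further: 0% = vehicle wells with protein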
GPR151 ag: activators of human GPR151; Q8TDV0; PathHunter beta-arrestin GPR151 cells, luminescence; activation, % at 11.2 µM; hit rate 1% among 650,000; AID 1508602; in the data active means activation above about 4.9%;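 further: 0% = median of compound wells and 100% = cells with positive control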
TEAD-YAP block: TEAD-YAP interaction inhibition | inhibition, % at 9.12 µM | HEK-TIYL cells, TEAD-Gal4/YAP UAS-luciferase luminescence | AID 1259422 | hit rate 1.4% among 640,000; in the data active means inhibition above about 32%;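 further: 0% = median of test compound wells and 100% = reference inhibitor wells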
FBW7 act: human FBW7 E3 ligase activation, primary screen; Q969H0; AlphaScreen FBW7–phospho-cyclin E peptide binding, activator screen; normalized activity (activation), % at 26.1 µM; hit rate 0.13% among 650,000; AID 1259310; in the data active means normalized activity above about 1.9%;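 further: purified mutant Fbw7 with reduced substrate affinity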
Target sequence (Q969H0 whole entry, looked up): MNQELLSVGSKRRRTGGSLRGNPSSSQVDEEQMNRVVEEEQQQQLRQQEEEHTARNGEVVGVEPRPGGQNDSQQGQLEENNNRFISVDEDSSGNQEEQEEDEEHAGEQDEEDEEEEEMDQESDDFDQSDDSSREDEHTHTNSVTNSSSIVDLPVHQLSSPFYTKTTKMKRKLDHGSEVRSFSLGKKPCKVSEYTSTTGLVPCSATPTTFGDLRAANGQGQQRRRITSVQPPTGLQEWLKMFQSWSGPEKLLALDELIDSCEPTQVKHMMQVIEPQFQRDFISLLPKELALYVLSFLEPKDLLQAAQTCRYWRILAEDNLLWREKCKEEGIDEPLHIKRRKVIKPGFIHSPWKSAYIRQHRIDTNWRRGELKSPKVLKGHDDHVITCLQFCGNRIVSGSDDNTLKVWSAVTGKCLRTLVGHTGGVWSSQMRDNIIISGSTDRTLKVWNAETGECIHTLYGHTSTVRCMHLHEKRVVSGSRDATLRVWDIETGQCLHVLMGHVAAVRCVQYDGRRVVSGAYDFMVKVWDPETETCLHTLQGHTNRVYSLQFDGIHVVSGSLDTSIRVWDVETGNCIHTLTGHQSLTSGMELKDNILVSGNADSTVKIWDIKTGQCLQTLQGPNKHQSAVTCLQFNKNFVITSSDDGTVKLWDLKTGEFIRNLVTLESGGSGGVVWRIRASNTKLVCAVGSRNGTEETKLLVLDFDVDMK
Starred values were filed as active, the others as inactive; . = no result given; ! = not confirmed by another sample.

SMILES	MITF primary	GPR151 ag	TEAD-YAP block	FBW7 act
O=C1NC(=S)N(c2ccccc2)C(=O)/C1=C\C=C\c1ccco1	74.9*	-0.6	-2.5	-0.8
CC(=O)OC1CCC2(C)C(=CCC3C2CCC2(C)C3CC3(C(C)=O)OC32)C1 (stereo not drawn)	0.1	-1.2	10.2	-0.2
C[C@H]1CCC/C=C/C2C[C@H](O)C[C@H]2[C@H](O)/C=C/C(=O)O1 (stereo partly drawn)	3.0	1.9	.	2.1*
C=C1C2CC3(CC4CC5C6(C)CCC(O)C5(C3CC2=O)C4[N+]([O-])(CC)C6)C1O (stereo not drawn)	8.3	-0.1	8.3	-0.1
CCN1C[C@]2(COC(=O)c3ccccc3N3C(=O)C[C@H](C)C3=O)CC[C@H](OC)[C@@]34C2[C@H](OC)[C@](O)(C13)[C@@]1(O)C[C@H](OC)[C@H]2C[C@@H]4[C@@H]1[C@H]2OC	3.2	-1.4	2.9	0.6
CCn1nc(-c2ccc([N+](=O)[O-])cc2)nc2c(=O)n(C)c(=O)nc1-2	9.3	-7.5	69.8*	-0.3
CN1CC=C(c2noc(CCC(=O)Nc3ccccc3Cl)n2)CC1	11.8	-1.4	-8.2	1.1
O=c1c2ccccc2nc(/C=C/c2ccc(F)c(F)c2)n1-c1ccc(F)c(Cl)c1	-2.3	-0.9	-2.1	-0.1
C[C@@H]1CN(Cc2ccco2)CCN1C(=O)Cc1ccccc1F	-13.0	3.7	6.2	-0.1
CCOC(=O)C1C2NC(=S)N(c3ccc(C)cc3)C1(C)Oc1c(Cl)cc(Cl)cc12 (stereo not drawn)	6.4	0.3	63.4*	-0.3
COc1cc2c(cc1O)CC1c3c(cc(O)c(OC)c3-2)CCN1C (stereo not drawn)	18.8	2.2	33.5*!	0.5
C[C@H]1CCC/C=C/[C@@H]2C[C@H](O)C[C@H]2[C@H](O)/C=C/C(=O)O1	10.7	-2.9	68.5*	0.3
O=C(c1ccccc1)C(CN1CCCC1)c1ccccc1 (stereo not drawn)	0.0	0.0	54.4*	-0.1
O=C1NC(=O)N(Cc2ccco2)C(=O)/C1=C\c1cn(Cc2ccccc2)c2ccccc12	28.1	-0.5	-0.1	-0.1
O=C(c1ccccc1Cl)c1cc([N+](=O)[O-])ccc1-n1cccc1	8.8	0.7	51.1*	-0.1
O=c1c2ccccc2nc(/C=C\c2ccccc2F)n1-c1ccc(I)cc1	12.0	0.9	0.7	0.1
Cc1nc2c(=O)n(C)c(=O)nc-2n(C)n1	21.6	-6.4	99.9*	-1.6
O=C1NC(=O)N(Cc2ccco2)C(=O)/C1=C\c1ccco1	30.8	-0.6	-3.5	-1.3
CN1Cc2c(ccc3c2OCO3)[C@@H]2[C@H]1c1cc3c(cc1C[C@@H]2O)OCO3	6.5	-0.1	62.0*	0.1
Cc1ccc2onc(CNC(=O)N3CCC4(CC3)OCCO4)c2c1	-0.9	2.2	0.3	-0.1
CCN(CC)C(=O)c1ccc(NC(=O)c2ccccn2)cc1	-6.5	-9.6	41.9*	0.0
N#Cc1c(/N=C/c2c(O)n(Cc3ccco3)c(=O)[nH]c2=O)sc2c1CCCC2	53.1*	0.8	-6.8	-0.9
CN1CC=C(c2noc(CCC(=O)N3CCN(c4ncccn4)CC3)n2)CC1	17.1	-0.8	-8.8	0.8
CCn1nc(/C=C/c2ccccc2)nc2c(=O)n(C)c(=O)nc1-2	6.1	-6.0	33.0*	-1.9
CCOc1ccccc1CC1C(=O)N(C)C(=O)N(C)C1=O	7.3	-0.1	-0.4	0.1
SMILES	MITF primary	GPR151 ag	TEAD-YAP block	FBW7 act
C[C@H]1C(=O)O[C@@H]2CCN3CC=C(COC(=O)[C@](C)(O)[C@]1(C)O)[C@H]23	12.2	-3.5	73.6*!	0.2
C[C@]12CC[C@H](O)C[C@H]1CC[C@@H]1[C@@H]2CC[C@]2(C)[C@@H](C3=CC(=O)OC3)[C@@H](O)C[C@]12O	22.3	-0.6	95.1*	0.1
CCn1nc(-c2cccnc2)nc2c(=O)n(C)c(=O)nc1-2	-7.2	-5.4	76.4*	-0.2
CC1CCC(C(C)C)C(OC(=O)Cn2c(COc3ccccc3)[n+](C)c3ccccc32)C1 (stereo not drawn)	-10.8	1.5	37.0*	0.0
COC(=O)C1CNCCN1c1ccccc1 (stereo not drawn)	10.3	0.2	5.0	-0.2
C/C(=N/N=C(N)N)c1cccc(-n2cnnn2)c1	21.9	-1.6	0.6	-0.2
Cc1cccc(CN2CCN(C(=O)COc3ccc(Br)cc3)CC2)c1	39.7	1.2	13.9	0.1
O=C1NC(=S)N(c2ccc(Cl)cc2)C(=O)/C1=C/c1ccco1	32.9	-0.6	17.1	0.0
O=C1NC(=O)N(c2cccc3ccccc23)C(=O)/C1=C\c1ccco1	78.3*	-0.4	-3.6	-0.1
C=CCOc1ccc(/C=C(\C)[N+](=O)[O-])cc1OC	3.4	0.1	41.6*	-0.1
COc1[nH]c2ccccc2c1C=C(C#N)C#N	7.3	1.1	70.6*	-0.2
COC1=CC(=O)O[C@H](/C=C/c2ccc3c(c2)OCO3)C1	0.6	0.6	77.9*	0.7
CCN1CCN(C(=O)Cc2c(C(=O)O)n(CC)c3ccccc23)CC1	17.6	1.0	-1.4	0.1
O=C1NC(=S)NC(=O)C1=Cc1ccc(OCc2cccc(C(=O)O)c2)cc1	5.3	-7.8	62.5*	-0.2
CNc1ccccc1C(=O)O	-11.3	-2.9	1.3	0.7
COCCOC(=O)C1=C(C)OC(N)=C(C#N)C12C(=O)N(CC(=O)OC)c1ccccc12 (stereo not drawn)	-8.1	4.4	-2.5	-0.1
O=C(c1ccco1)N1CC2CC(C1)c1cccc(=O)n1C2 (stereo not drawn)	6.7	-0.9	4.9	-0.1
O=C(CN1CCCCCC1)c1ccccc1	-13.8	0.0	0.2	-0.1
O=C1/C(=C/c2cccnc2)N2CCC1CC2	1.6	0.0	-6.8	-0.1
COc1ccc2c3c([nH]c2c1)C(C)=NCC3	27.2	0.0	24.2	-0.2
CC[C@@]1(O)C(=O)OCc2c1cc1n(c2=O)Cc2cc3c(O)cccc3nc2-1	34.4	-2.3	78.2*	-0.2
CN1CC=C(c2noc(CCC(=O)Nc3cccc(Cl)c3)n2)CC1	35.5	-1.4	11.4	1.9*
Cc1ccc(N2C(=O)NC(=O)/C(=C/c3ccc([N+](=O)[O-])o3)C2=O)cc1	69.5*	0.2	-0.2	-0.2
CC(C)(C)CN1CCN(Cc2cccc3c2OCO3)CC1CCO (stereo not drawn)	2.7	4.2	-9.2	-0.1
CCOC(=O)C1C2NC(=S)N(c3cccc(F)c3)C1(C)Oc1ccc(OC)cc12 (stereo not drawn)	28.3	-0.5	2.4	-0.3
SMILES	MITF primary	GPR151 ag	TEAD-YAP block	FBW7 act
COc1ccc(-n2cnc3cc(C(=O)N4CCC5(CC4)OCCO5)ccc32)cc1	2.5	0.0	47.8*	0.0
c1ccc(C2CCNCC2)cc1	3.4	-0.4	-3.7	0.0
Cc1ccc2c(c1)C1CN(C)CCC1N2C(=O)C12CC3CC(CC(C3)C1)C2 (stereo not drawn)	14.7	-1.5	7.5	0.0
CCN1CCC(O)(c2ccccc2)C(C(=O)c2ccccc2)C1 (stereo not drawn)	9.3	-0.5	3.5	2.0*
Cc1cc(C)[n+](-c2ccccc2)c2[nH]c(=O)[nH]c(=O)c12	8.1	1.8	-5.1	0.9
CN1CCN(Cc2ccccc2OC2CCCC2)CC1CCO (stereo not drawn)	0.1	-0.1	3.4	0.1
NC(Cc1cc(O)c(O)cc1O)C(=O)O (stereo not drawn)	62.0*	0.1	-6.7	-0.4
